PNC assembly inh: perinucleolar compartment assembly inhibition; PC3M PTB-GFP, PNC prevalence imaging, 16 h; hits give low values; activity change (PNC), negative = inhibition, % at 10 µM; 140,000 compounds, 3.1% hits; AID 2417;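 active = readout at or below -70, meaning at least 70% loss of cells showing the perinucleolar compartment, a nuclear body marking cancer cells; inconclusive = readout between -30 and a set limit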
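Read-out is percentage of cells bearing a perinucleolar compartment, from automated 20x imaging of fixed, Hoechst-stained PC3M PTB-GFP cells. Cells were seeded 4 h, then exposed 16 h to compound (23 nl of library stock) in duplicate plates.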
HttQ103 aggreg: reduces HttQ103-GFP aggregates in PC12 cells; PC12 HttQ103-GFP aggregates, Acumen cytometry, 40 h; Potency, µM (series often up to 46.1 µM), most hits filed as inhibitors; 220,000 compounds, 1.1% hits; also: nearly all actives have a fitted effect of over 60% in size
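PC12/HTTQ103-GFP, ecdysone-inducible; teb 100 nM; cpd qHTS titration; GFP aggregates read on laser cytometer, Ex 488/Em 500-530 nm.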
CBFb-RUNX1 inh: inhibitors of human CBF-beta and RUNX1 interaction | AlphaScreen CBFb-His/RUNX1-biotin binding, biochemical | Potency, µM (doses to about 59.8 µM), actives largely listed as inhibitors | 230,000 tested, under 10 active | AID 1477
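AlphaScreen proximity signal reports loss of binding between His-tagged CBF-beta and biotin-labelled RUNX1, each at 30 nM. Proteins are pre-associated for 20 minutes, compounds added for 15 minutes, then beads for 90 minutes, all at ambient temperature.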
HPGD block: blocks human HPGD enzyme activity; Potency, µM, hits mostly inhibitors; AID 894; purified HPGD, NADH fluorescence kinetic, PGE2 substrate; P15428; 150,000 compounds, 4.3% hits; active = well fitted inhibition curve with a large enough effect, not every such curve was filed as active; inconclusive = small, poorly fitted or top-dose-only effect, or another doubt; inactive = no such curve, though single readings can be large or run the other way
Target sequence (P15428 whole entry, looked up): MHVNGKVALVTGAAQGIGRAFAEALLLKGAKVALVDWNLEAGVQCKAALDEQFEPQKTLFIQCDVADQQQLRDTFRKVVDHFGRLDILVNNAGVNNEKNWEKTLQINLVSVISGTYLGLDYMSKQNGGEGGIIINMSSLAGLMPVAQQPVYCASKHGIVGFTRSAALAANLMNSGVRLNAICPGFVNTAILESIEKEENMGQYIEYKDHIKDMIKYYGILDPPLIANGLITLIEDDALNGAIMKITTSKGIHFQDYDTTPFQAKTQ
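20 nM HPGD preincubated 15 min at room temperature with compound in 50 mM Tris-HCl pH 8, 0.01% Tween 20. Started with 1 mM NAD+ and 30 uM prostaglandin E2; NADH fluorescence (360/450 nm) read 5 times over 30-s intervals, last minus first.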
ALDH1A1 block: inhibitors of human aldehyde dehydrogenase 1A1 | P00352 | Purified ALDH1A1, NADH fluorescence, propionaldehyde substrate | Potency, µM (titrated, usually from 75.3 µM), usual class: inhibitors | 220,000 compounds, 7.3% hits | AID 1030; active = well fitted inhibition curve with a large enough effect, not every such curve was filed as active; inconclusive = small, poorly fitted or top-dose-only effect, or another doubt; inactive = no such curve, though single readings can be large or run the other way
Target sequence (P00352 whole entry, looked up): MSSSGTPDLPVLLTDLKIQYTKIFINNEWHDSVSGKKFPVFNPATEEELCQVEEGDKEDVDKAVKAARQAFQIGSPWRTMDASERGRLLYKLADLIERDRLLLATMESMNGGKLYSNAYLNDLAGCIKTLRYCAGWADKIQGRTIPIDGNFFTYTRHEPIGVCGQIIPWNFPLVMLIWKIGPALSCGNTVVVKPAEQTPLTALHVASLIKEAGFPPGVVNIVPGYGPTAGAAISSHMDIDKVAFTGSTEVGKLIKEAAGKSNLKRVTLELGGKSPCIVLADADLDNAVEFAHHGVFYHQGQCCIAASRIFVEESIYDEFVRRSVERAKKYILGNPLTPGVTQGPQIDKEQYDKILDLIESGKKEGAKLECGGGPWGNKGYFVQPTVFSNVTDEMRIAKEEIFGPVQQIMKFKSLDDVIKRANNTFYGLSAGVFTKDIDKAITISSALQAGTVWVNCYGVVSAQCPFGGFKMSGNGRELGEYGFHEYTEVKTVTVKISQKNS
HTT cytoprotect: cytoprotection in Huntington HTT-Q103 PC12 cell model | Potency, µM (series often up to 56.4 µM), hits mostly activators | 230,000 compounds, 0.14% hits | PC12 HTT-Q103 induced, cytoprotection, ATP luminescence, 40 h; also: nearly all actives have a fitted effect of over 45% in size
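Quantitative HTS on tebufenozide-induced (100 nM) PC12 cells expressing HTTQ103 exon 1–GFP; compounds tested as a concentration series; survival measured via cellular ATP.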
Large screens that a line does not name were inactive. This is a sample that favours compounds with a hit; in the whole collection about 11% have one here. Unless noted, calls follow the shape of the dose curve; as a rule, active = well fitted curve in the direction sought with a large enough effect; inconclusive = small, poorly fitted or top-dose-only effect, or another doubt; inactive = no such curve, though single readings can be large; an effect the other way counts as inactive or inconclusive.

Cc1[nH]n(-c2cccc3ccccc23)c(=O)c1/C=N/c1sc2c(c1C#N)CCC2	HPGD block inconclusive, ALDH1A1 block 5.01µM
COc1ccc(/C=C2\SC(=O)N(CCC(=O)Nc3ccccc3)C2=O)cc1OC	none (no result: HTT cytoprotect)
CC(C)OC(=O)/C(C#N)=C/c1c[nH]c2ccccc12	ALDH1A1 block inconclusive
COc1ccccc1OCCNC(=O)c1cc(=O)[nH]c2ccccc12	none (no result: PNC assembly inh, HPGD block, ALDH1A1 block)
O=C(CCCOc1ccccc1)Nc1nc2ccccc2[nH]1	HTT cytoprotect inconclusive (no result: PNC assembly inh, HPGD block)
CC(C)c1onc(C(=O)N2CCCCCC2)c1[N+](=O)[O-]	ALDH1A1 block 25µM (no result: PNC assembly inh, HPGD block)
C(/C=C\c1ccccc1)=Nc1ccc2c(c1)Cc1ccccc1-2	ALDH1A1 block inconclusive (no result: PNC assembly inh, HttQ103 aggreg, CBFb-RUNX1 inh)
CN(c1ccccc1C(=O)N1CCN(c2ccccc2)CC1)S(C)(=O)=O	none
CC(=O)c1cccc([N+](=O)[O-])c1	ALDH1A1 block 28.2µM (no result: PNC assembly inh, HttQ103 aggreg)
Cn1c(=O)[nH]c(=O)c2c1nc(SCCN1CCOCC1)n2CCCc1ccccc1	PNC assembly inh inconclusive, HPGD block 35µM
O=C1CC(C(=O)Nc2ccccc2)C2(CCCCC2)O1 (configuration not stated)	none
COC(=O)Sc1nnc(-c2ccc(Br)cc2)o1	HPGD block 22µM, ALDH1A1 block 8.9µM
CCc1nnc(NS(=O)(=O)c2ccc(NC(=S)NC(=O)/C=C/c3ccc(OC)cc3)cc2)s1	HPGD block inconclusive, ALDH1A1 block 2.5µM
CC(=O)OCCCNc1cc(SCc2ccco2)c2nonc2c1[N+](=O)[O-]	HPGD block 7.94µM, ALDH1A1 block 7.94µM
CC(C(=O)NC1CCCc2ccccc21)N1CCN(Cc2ccc3c(c2)OCO3)CC1 (configuration not stated)	ALDH1A1 block 6.31µM
C[C@H](Br)C(=O)c1ccc2cc(Br)c3ccccc3c2c1	ALDH1A1 block inconclusive (no result: PNC assembly inh, HttQ103 aggreg, CBFb-RUNX1 inh)
COC(=O)c1ccc(C(=O)OC)c(NS(=O)(=O)c2ccc(NC(C)=O)cc2)c1	HPGD block inconclusive, ALDH1A1 block inconclusive
COC(=O)c1ccccc1SC1CC(=O)N(c2ccccc2)C1=O (configuration not stated)	PNC assembly inh inconclusive, HPGD block 14.1µM, ALDH1A1 block inconclusive (no result: HTT cytoprotect)
N#Cc1c(-c2ccc(Br)cc2)nc2n(c1=O)CCCS2	PNC assembly inh inconclusive, HPGD block 28µM, ALDH1A1 block 35µM
COc1ccc(-c2nc3cnc(N4CCNCC4)nc3n(-c3ccc(OC)cc3)c2=O)cc1	ALDH1A1 block inconclusive (no result: PNC assembly inh, HttQ103 aggreg, CBFb-RUNX1 inh, HPGD block)
Cc1ccc(S(=O)(=O)NCCOCCNS(=O)(=O)c2ccc(C)cc2)cc1	ALDH1A1 block 12.6µM
O=C(CCSc1ccc(Cl)cc1)N1CCCCCC1	HPGD block 10µM
COc1ccccc1-c1cncnc1-n1ccnc1	HPGD block inconclusive (no result: PNC assembly inh, HttQ103 aggreg, CBFb-RUNX1 inh)
CN(C)c1ncc2nc(-c3ccccc3)c(=O)n(C)c2n1	ALDH1A1 block inconclusive (no result: PNC assembly inh, HttQ103 aggreg, CBFb-RUNX1 inh, HPGD block)
O=c1[nH]c(NCCO)nc2c1C1(CCCC1)Cc1ccccc1-2	HPGD block inconclusive, ALDH1A1 block inconclusive
Cc1ccc(/C=C2\SC(=S)N(c3cccnc3)C2=O)o1	none (no result: PNC assembly inh, CBFb-RUNX1 inh, HPGD block, ALDH1A1 block)
COc1ccc2[nH]c(=O)c(CN(C(=O)c3cccnc3)c3ccccc3)cc2c1	HPGD block inconclusive, ALDH1A1 block inconclusive
CCOc1cc(/C=N\NC(N)=O)cc(Br)c1OC(C)C	PNC assembly inh -97 (no result: HTT cytoprotect)
CC(=O)c1ccc(OC2OCCOC2Oc2ccc(C(C)=O)cc2)cc1 (configuration not stated)	none
Cn1cnnc1SCC(=O)c1cc2ccccc2o1	ALDH1A1 block inconclusive (no result: PNC assembly inh, HPGD block)
N#CC1=C(N)SC(N)=C(C#N)C1c1c(Cl)cccc1Cl	PNC assembly inh inconclusive, HPGD block inconclusive, ALDH1A1 block 22µM
O=C(Nc1ccccc1C(=O)Nc1nncs1)c1ccccc1	none (no result: PNC assembly inh, HPGD block, ALDH1A1 block)
C=C(C)CN=C1NN=C(c2cc(C)n(-c3ccc(C)cc3)c2C)CS1	CBFb-RUNX1 inh inconclusive, ALDH1A1 block 13µM
O=C1C2C(C(=O)N1/N=C/c1ccc([N+](=O)[O-])o1)C1C=CC2C12CC2 (configuration not stated)	ALDH1A1 block inconclusive
CS(=O)(=O)NNC(=O)CN1C(=O)C2C3C=CC(C3)C2C1=O (configuration not stated)	HttQ103 aggreg 0.0316µM (no result: PNC assembly inh, HPGD block)
COc1cc2oc(=O)cc(-c3ccc(-c4ccc(CO)cc4)cc3)c2c(OC)c1OC	HPGD block inconclusive, ALDH1A1 block inconclusive (no result: PNC assembly inh, HttQ103 aggreg)
Cc1nc2ccccn2c1/C(O)=C1\C(=O)C(=O)N(CCCN(C)C)C1c1ccc(Cl)cc1 (configuration not stated)	none (no result: PNC assembly inh, HttQ103 aggreg, CBFb-RUNX1 inh, HPGD block, ALDH1A1 block)
Cc1cccc(-c2noc(CCC(=O)NCC3CCCO3)n2)c1 (configuration not stated)	HPGD block 25.1µM
COc1cc(S(=O)(=O)NCc2ccccn2)c(OC)cc1Cl	none
O=C(OCC(=O)N1CCN(C(=O)c2ccco2)CC1)c1sc2cc(F)ccc2c1Cl	HttQ103 aggreg inconclusive, ALDH1A1 block 28µM
O=c1[nH]c(-c2ccccc2O)nc2ccccc12	HPGD block 2.82µM (no result: PNC assembly inh, HttQ103 aggreg)
Cn1c(-c2c(N)n(C3CCCC3)c3nc4ccccc4nc23)nc2ccccc21	PNC assembly inh -94.4, CBFb-RUNX1 inh inconclusive
CC1CCC2(C(=O)O)CCC3(C)C(=CCC4C3(C)CCC3[C@@]4(C)CC(O)C(O)[C@@]3(C)CO)C2C1C (some centres not stated)	none (no result: PNC assembly inh, HttQ103 aggreg, CBFb-RUNX1 inh, HTT cytoprotect)
CCN(CC)CCCn1c(=S)[nH]c2cc(OC)c(OC)cc2c1=O	PNC assembly inh inconclusive
O=C(NCC1CCCO1)c1ccc(C(=O)NCC2CCCO2)cc1 (configuration not stated)	none
CCCCOc1ccc(C(=O)Nc2ccncc2)cc1	PNC assembly inh -117.6
Cc1nn(-c2ccccc2Cl)c(Cl)c1/C=N/Nc1cccc(C(=O)O)c1	HPGD block 12.6µM, ALDH1A1 block inconclusive
CCOC(=O)CN1C(=O)C(CC)Oc2ccccc21 (configuration not stated)	PNC assembly inh inconclusive
Cc1nn(C(C)C(=O)Nc2sc3c(c2C#N)CCCC3)c(C)c1[N+](=O)[O-] (configuration not stated)	HttQ103 aggreg inconclusive
O=C1N/C(=C/c2ccc(N3CCOCC3)o2)C(=O)N1c1ccccc1	PNC assembly inh inconclusive, HttQ103 aggreg inconclusive, HPGD block inconclusive, ALDH1A1 block 7.08µM
CC1=NN(c2ccccc2)C(=O)/C1=C/c1c(O)n(-c2ccc(F)cc2)[nH]c1=O	ALDH1A1 block 20µM
S=c1[nH]nc(COc2ccccc2)n1/N=C/c1ccccn1	HPGD block inconclusive, ALDH1A1 block inconclusive
